# Experimental data published in PubChem BioAssay (Tox21).
# Values joined by “and” are separate entries in the source; they are usually repeats but may differ in a detail not shown here. Identical values can stand only once. Inconclusive results are not listed. Where a call stands in place of a potency, no number is given. A structure can be active in one record and inactive in another. Active and inactive are the calls of the source. Unless noted, calls follow the shape of the dose curve; as a rule, active = well fitted cell-killing curve with a large enough effect in the repeat runs; inconclusive = weak or mixed curves; inactive = no such curve, though single readings can be large or run the other way.
# Tested on: not listed separately
# Test: qHTS assay for identifying genotoxic compounds that show differential cytotoxicity against isogenic chicken DT40 cell lines with known DNA damage response pathways - Rad54/Ku70 mutant cell line (AID 743015); also: nearly all actives have a fitted effect of over 60% in size; also: potency is read from the fitted curve at half-maximal effect
# Settings: DT40 Rad54/Ku70 mutant viability, CellTiter-Glo, 40 h; series mostly up to 66.8 µM
row,SMILES,Potency
1,CC(C)(C)NC[C@H](O)COc1nsnc1N1CCOCC1,inactive
2,Cc1ccc([N+](=O)[O-])cc1N,inactive
3,CC(C)=CCC/C(C)=C/C=O,inactive
4,CC1(C)[C@@H](O[C@H]2O[C@H](C(=O)O)[C@@H](O)[C@H](O)[C@H]2O[C@@H]2O[C@H](C(=O)O)[C@@H](O)[C@H](O)[C@H]2O)CC[C@]2(C)[C@H]3C(=O)C=C4[C@@H]5C[C@@](C)(C(=O)O)CC[C@]5(C)CC[C@@]4(C)[C@]3(C)CC[C@@H]12,inactive
5,C1CCCNCC1,inactive
6,COc1c2ccoc2cc2oc(=O)ccc12,inactive
7,CC(=O)Nc1ccc(CC(=O)O)cc1,inactive
8,CCCCCCC(=O)O,inactive
9,CC(=O)OC(C)(C)C1CC=C(C)CC1 (centres undefined),inactive and 54.5 µM (active)
10,Cc1ccccc1C=O,inactive
11,NC(=O)NC(N)=O,inactive
12,Cc1cc(CC(=O)O)n(C)c1C(=O)c1ccc(Cl)cc1,inactive
13,C[Si](C)(C)N[Si](C)(C)C,inactive
14,COc1ccc2cc3[n+](cc2c1OC)CCc1cc2c(cc1-3)OCO2,4.22 µM (active) and 5.49 µM (active)
15,Nc1nc(N)c2nc(-c3ccccc3)c(N)nc2n1,26.6 µM (active) and 6.94 µM (active) and 21.7 µM (active)
16,Clc1cccc(Cl)c1NC1=NCCN1,inactive
17,O=C(O)C1=NN(c2ccc(S(=O)(=O)O)cc2)C(=O)C1,inactive
18,N[C@@H](Cc1cc(I)c(Oc2ccc(O)c(I)c2)c(I)c1)C(=O)O,inactive
19,C=C(CC(=O)O)C(=O)O,inactive

row,SMILES,Potency
1,Cc1ccccc1Cl,inactive
2,CCCCCCCCCCCCCC(=O)O,inactive
3,O=C1CCCCCCCCCCC1,inactive
4,COCN(COC)c1nc(N(COC)COC)nc(N(COC)COC)n1,inactive
5,Cc1nnc(NS(=O)(=O)c2ccc(N)cc2)s1,inactive
6,C[n+]1ccn(CCO)c1,inactive
7,NC(N)=S,inactive
8,CCCCCCCCC(=O)O,inactive
9,OC1CCCCC1,inactive
10,Cc1ccc(C(C)C)cc1,inactive
11,CCn1cc(C(=O)O)c(=O)c2cc3c(cc21)OCO3,inactive
12,CC(=O)CC(=O)N(C)C,inactive
13,CCCCC(CC)COC(=O)c1ccc(C(=O)OCC(CC)CCCC)cc1 (centres undefined),inactive
14,Cc1cc(C)c(O)c(C)c1,inactive
15,CC(C)c1ccc(C(C)C)cc1,inactive
16,Oc1ccc(Cc2ccccc2O)cc1,inactive
17,OCC(O)CS (centres undefined),inactive
18,Cc1ccncc1,inactive

# Tested on: not listed separately
# Test: qHTS assay to identify small molecule antagonists of the androgen receptor (AR) signaling pathway - cell viability counter screen (AID 743033; also: nearly all actives have a fitted effect of over 45% in size; also: potency is read from the fitted curve at half-maximal effect)
# Settings: AR-bla HEK293 viability, CellTiter-Glo luminescence, 16 h; series mostly up to 58.5 µM
row,SMILES,Potency
1,CC(C)(C)NC[C@H](O)COc1nsnc1N1CCOCC1,inactive
2,Cc1ccc([N+](=O)[O-])cc1N,inactive
3,CC(C)=CCC/C(C)=C/C=O,inactive
4,O=C(NCC1CCCCN1)c1cc(OCC(F)(F)F)ccc1OCC(F)(F)F (centres undefined),inactive
5,CC1(C)[C@@H](O[C@H]2O[C@H](C(=O)O)[C@@H](O)[C@H](O)[C@H]2O[C@@H]2O[C@H](C(=O)O)[C@@H](O)[C@H](O)[C@H]2O)CC[C@]2(C)[C@H]3C(=O)C=C4[C@@H]5C[C@@](C)(C(=O)O)CC[C@]5(C)CC[C@@]4(C)[C@]3(C)CC[C@@H]12,inactive
6,C1CCCNCC1,inactive
7,COc1c2ccoc2cc2oc(=O)ccc12,inactive
8,CC(=O)Nc1ccc(CC(=O)O)cc1,inactive
9,CCCCCCC(=O)O,inactive
10,CC(=O)OC(C)(C)C1CC=C(C)CC1 (centres undefined),inactive
11,Cc1ccccc1C=O,inactive
12,NC(=O)NC(N)=O,inactive
13,Cc1cc(CC(=O)O)n(C)c1C(=O)c1ccc(Cl)cc1,inactive
14,C[Si](C)(C)N[Si](C)(C)C,inactive
15,Nc1nc(N)c2nc(-c3ccccc3)c(N)nc2n1,49.5 µM (active)
16,Clc1cccc(Cl)c1NC1=NCCN1,inactive
17,O=C(O)C1=NN(c2ccc(S(=O)(=O)O)cc2)C(=O)C1,inactive
18,N[C@@H](Cc1cc(I)c(Oc2ccc(O)c(I)c2)c(I)c1)C(=O)O,inactive
19,C=C(CC(=O)O)C(=O)O,inactive

row,SMILES,Potency
1,Cc1ccccc1Cl,inactive
2,CCCCCCCCCCCCCC(=O)O,inactive
3,O=C1CCCCCCCCCCC1,inactive
4,COCN(COC)c1nc(N(COC)COC)nc(N(COC)COC)n1,inactive
5,Cc1nnc(NS(=O)(=O)c2ccc(N)cc2)s1,inactive
6,C[n+]1ccn(CCO)c1,inactive
7,NC(N)=S,inactive
8,CCCCCCCCC(=O)O,inactive
9,OC1CCCCC1,inactive
10,Cc1ccc(C(C)C)cc1,inactive
11,CCn1cc(C(=O)O)c(=O)c2cc3c(cc21)OCO3,inactive
12,CC(=O)CC(=O)N(C)C,inactive
13,CCCCC(CC)COC(=O)c1ccc(C(=O)OCC(CC)CCCC)cc1 (centres undefined),inactive
14,Cc1cc(C)c(O)c(C)c1,inactive
15,CC(C)c1ccc(C(C)C)cc1,inactive
16,Oc1ccc(Cc2ccccc2O)cc1,inactive
17,OCC(O)CS (centres undefined),inactive
18,Cc1ccncc1,inactive

# Molecular target: Androgen receptor (Homo sapiens) (UniProt P10275)
# Sequence (P10275 whole entry, looked up): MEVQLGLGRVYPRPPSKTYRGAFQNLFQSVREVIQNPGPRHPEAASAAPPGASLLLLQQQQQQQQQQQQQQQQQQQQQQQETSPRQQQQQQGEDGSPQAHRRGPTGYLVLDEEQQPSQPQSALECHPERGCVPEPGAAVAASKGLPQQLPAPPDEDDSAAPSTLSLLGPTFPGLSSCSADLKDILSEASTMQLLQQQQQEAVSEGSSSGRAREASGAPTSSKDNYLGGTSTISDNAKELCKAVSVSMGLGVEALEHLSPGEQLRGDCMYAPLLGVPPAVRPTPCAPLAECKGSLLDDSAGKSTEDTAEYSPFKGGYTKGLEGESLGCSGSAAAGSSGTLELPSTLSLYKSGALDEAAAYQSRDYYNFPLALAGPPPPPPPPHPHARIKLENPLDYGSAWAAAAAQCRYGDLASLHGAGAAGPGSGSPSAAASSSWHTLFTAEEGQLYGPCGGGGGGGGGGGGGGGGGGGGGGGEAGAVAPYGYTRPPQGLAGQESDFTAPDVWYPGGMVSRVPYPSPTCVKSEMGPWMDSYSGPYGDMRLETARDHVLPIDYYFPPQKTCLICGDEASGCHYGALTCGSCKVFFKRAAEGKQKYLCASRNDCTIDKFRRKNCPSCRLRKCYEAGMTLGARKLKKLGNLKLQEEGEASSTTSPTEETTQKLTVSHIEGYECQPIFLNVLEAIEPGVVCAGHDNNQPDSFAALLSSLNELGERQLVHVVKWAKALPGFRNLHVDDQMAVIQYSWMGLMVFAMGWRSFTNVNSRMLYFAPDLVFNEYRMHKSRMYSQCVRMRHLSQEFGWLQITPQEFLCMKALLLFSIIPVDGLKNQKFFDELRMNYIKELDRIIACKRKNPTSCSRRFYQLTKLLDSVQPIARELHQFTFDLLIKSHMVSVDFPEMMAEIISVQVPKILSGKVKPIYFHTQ
# Test: qHTS assay to identify small molecule antagonists of the androgen receptor (AR) signaling pathway (AID 743035; active = well fitted inhibition curve with a large enough effect in the signal ratio in the repeat runs, not every such curve was filed as active; the % refers to the signal ratio)
# Settings: HEK293 AR-UAS-bla, R1881-stimulated, beta-lactamase FRET, 16 h; series mostly up to 58.5 µM
# Procedure, shortened: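 Beta-lactamase FRET read (2 h RT incubation with LiveBLAzer B/G) following 16 h of compound plus R1881 treatment of AR-UAS-bla HEK293 cells, which had been pre-incubated 4 h at 37C.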
row,SMILES,Potency
1,Cc1ccccc1Cl,inactive
2,Cc1nnc(NS(=O)(=O)c2ccc(N)cc2)s1,inactive
3,Cc1ccc(C(C)C)cc1,inactive
4,CCCCC(CC)COC(=O)c1ccc(C(=O)OCC(CC)CCCC)cc1 (centres undefined),inactive
5,OCC(O)CS (centres undefined),inactive
